The target in the first experiment is RUNX1 (UniProt Q01196). The experiment can be described thus: RUNX1 binding intensity (PBM fluorescence), RUNX1 alone (arbitrary fluorescence units); higher = stronger binding. The conditions noted are these: RUNX1 concentration 2 nM; ETS1 concentration 0 nM. Here is the method:
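Cooperative gcPBM on 36-bp genomic probes with neighbouring ETS1 and RUNX1 sites. Recombinant human RUNX1 (2 nM) was incubated alone or with ETS1 (25 nM) and detected with anti-RUNX1 antibody plus Alexa488 secondary. Values are medians over 4 replicate spots; the RUNX1+ETS1 data were normalised to the RUNX1-only data. The probes sit in constant array flanks that are not printed.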
RUNX1, sequence (Q01196 whole entry): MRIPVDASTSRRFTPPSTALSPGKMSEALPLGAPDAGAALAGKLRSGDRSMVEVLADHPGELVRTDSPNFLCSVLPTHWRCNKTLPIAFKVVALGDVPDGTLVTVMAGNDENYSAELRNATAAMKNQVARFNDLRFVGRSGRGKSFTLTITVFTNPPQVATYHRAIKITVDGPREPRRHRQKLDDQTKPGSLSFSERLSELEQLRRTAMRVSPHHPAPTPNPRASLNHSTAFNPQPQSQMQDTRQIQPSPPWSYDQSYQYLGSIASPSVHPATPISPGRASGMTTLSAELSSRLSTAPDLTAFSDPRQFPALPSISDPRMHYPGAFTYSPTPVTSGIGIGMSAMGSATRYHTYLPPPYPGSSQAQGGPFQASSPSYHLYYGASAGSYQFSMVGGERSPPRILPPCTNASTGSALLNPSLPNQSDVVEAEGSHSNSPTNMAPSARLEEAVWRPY
CAAAGGTTAAATGCAGGATGTGGTTTCTGCAGACTC: the RUNX1 binding intensity worked out at 922.

In the case of GGGACGGGGAGGGCAGGATGTGGTCGCTCTTCCCTC, the RUNX1 binding intensity stood at 822.

GGGGGAGTTTTCGGAAGCGCTAACCGCGTTGGGGCC came in with an RUNX1 binding intensity of 860.

As for ATACTGAGTCATTTCCTGTGGTGTTATTGTGTTGTA, the RUNX1 binding intensity was found to be 993.

The sequence CTCTCCACCTCCTTCCGACCAGGACCGCACCCCCCC showed an RUNX1 binding intensity of 1990.

GCGAAAGGAACTTCCTTTGCATGCGGTCAGAGTGCT displayed an RUNX1 binding intensity of 892.

GACTATGTGCTTCCGGTCTCCAATACCGCAGGAGGG displayed an RUNX1 binding intensity of 981.

Sequence AATAAAGCTACAGACTTCCGCCCACAGGTCGCCGCT showed an RUNX1 binding intensity of 789.

Turning to ACCGCCGGAAGTTTCTGCCGCGGCTTTGCGGGGACG, the RUNX1 binding intensity was 791.

In turn, GTTCTCCACATCCTGTTCCGTAGCTGTGGTGCACCG gave an RUNX1 binding intensity of 3060.

The sequence ACCAGAAGCACTGCAGGATGTGGTATCAAGACGCCT gave an RUNX1 binding intensity of 774.

GTGGGAGCGGAAGCCTGAGCGGCCTGCGGCCTCCGG yielded an RUNX1 binding intensity of 692.

Regarding GTTAGAGGAAGAGGAAGCGGTCAAGAGATCGTCACA, the RUNX1 binding intensity came out at 766.

For the sequence CTTCTTTCCAGAGGATGTGGCTTCAGCGGGAGAGCT, the RUNX1 binding intensity was 817.

In turn, GTTCTTATCCTGTGGCTCGTTTGTGGTTACTGACAT displayed an RUNX1 binding intensity of 4330.

For the sequence GGGGCTGGGAAAGGATGTGGTAAGGGCCAGTCAGTC, the RUNX1 binding intensity was 749.

On to ATCAGAGCGGAAATCTCAGTCTTGTGTGGGGACCTG, for which the RUNX1 binding intensity was 647.

As for CTGCTTCCGGCCCCGGGGTTCGCTACCCCACAATCC, the RUNX1 binding intensity was 981.

In the case of ACCTCTCTCACTTCCTACCAGAGAACCACAGCCAAG, the RUNX1 binding intensity was found to be 1490.

For CAGGCCTTTCCTGCTATCGTTTGTGGTTTGAGCAGT, the RUNX1 binding intensity stood at 1940.

In the case of TTTCAAAACCCGGAAATGACCGCCAGGCTGGCATCA, the RUNX1 binding intensity is 859.

The sequence TCCAGCGGAAGGGGGCATCTTTGCGGCAGAGGCAGC returned an RUNX1 binding intensity of 764.

In turn, GCCTGAAGGACTTCCGGGAACCGCAAAGCACGGTGT came in with an RUNX1 binding intensity of 1500.

Sequence ATCTTAAGTGTTTCCTGACACCACAAATCCCCAAAC came in with an RUNX1 binding intensity of 1020.

For GCCGTGGGTACGACCGGAAGCCGCAGGTGGGTGAAG, the RUNX1 binding intensity worked out at 772.

In turn, AAAGAGGAAATCACATACCCGAAAACCACATGCACA came in with an RUNX1 binding intensity of 944.

CCGCCGCGCGCCGGATGCTAAGACCGCGATTTCCCC came in with an RUNX1 binding intensity of 781.

Regarding CACCAGGACGCAACAGGAAACCACAAAGGCCTGAGA, the RUNX1 binding intensity is 2660.

On to GCGCCCGGAAGGAAGGCTGGGGTAGGTTGTGGTTTC, for which the RUNX1 binding intensity turned out to be 830.

The sequence CACCTAAAGCCATTGGGATGTGGTTTCTCTTTTTCA displayed an RUNX1 binding intensity of 1040.

The sequence TGGATGGCAAGCAACGGAAACCGCAAACAGGGCTGT returned an RUNX1 binding intensity of 15600.

In turn, ACCGGATGCCGGGGCACCGCCAGATGTGGCCACGAG showed an RUNX1 binding intensity of 746.

GCCCAGGCAGGAAGCCAGGCGCCCACAGGTTGGCAG gave an RUNX1 binding intensity of 643.

For the sequence TGCGCCGCTTCCGCTGCCCGAGGAAGAGCCGCAGTC, the RUNX1 binding intensity was 802.

Take TGGGCAAGATATCCTGGAAGTGGTTAAAAAAAATTA: the RUNX1 binding intensity stood at 739.

As to CCTCACAGGGACTTCCTTCCCCGCGGTTCAGGAATC, the RUNX1 binding intensity was 866.

For the sequence GCAACTGAACAGGAAACTAAAAAACCACAACACTTA, the RUNX1 binding intensity is 1900.

On to GAAAGCTGCACTATTTCCTGAGGTTAGAGGTTTAAA, for which the RUNX1 binding intensity was 815.

As to TTGGTCAGGATGTGGCTGAAGAAGCCACAAGAAAAA, the RUNX1 binding intensity is 769.

Take GTGAACTTCCTCCCCCACTGCCTATTTTTACCGCAG: the RUNX1 binding intensity amounted to 1820.

A further experiment deals with T1, ETS1 (UniProt P14921).
T1 sequence: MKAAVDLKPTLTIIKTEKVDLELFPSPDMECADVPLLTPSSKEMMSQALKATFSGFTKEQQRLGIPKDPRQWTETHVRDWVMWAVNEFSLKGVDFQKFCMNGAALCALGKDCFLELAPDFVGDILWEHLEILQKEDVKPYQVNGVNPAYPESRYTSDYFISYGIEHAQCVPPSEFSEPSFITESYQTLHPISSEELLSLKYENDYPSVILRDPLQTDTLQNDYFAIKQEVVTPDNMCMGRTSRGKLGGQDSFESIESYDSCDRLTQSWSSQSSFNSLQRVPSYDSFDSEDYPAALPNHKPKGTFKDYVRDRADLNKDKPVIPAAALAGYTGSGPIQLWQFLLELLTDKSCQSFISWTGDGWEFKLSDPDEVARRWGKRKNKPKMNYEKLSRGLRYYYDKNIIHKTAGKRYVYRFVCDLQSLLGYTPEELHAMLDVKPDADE
In words: ETS1 binding intensity (PBM fluorescence) in presence of RUNX1, normalised to ETS1-only experiment (arbitrary fluorescence units); higher = stronger binding. Particulars: ETS1 concentration 1 nM; RUNX1 concentration 25 nM.
In the case of CAAAGGTTAAATGCAGGATGTGGTTTCTGCAGACTC, the ETS1 binding intensity was found to be 25400.

In the case of GGGACGGGGAGGGCAGGATGTGGTCGCTCTTCCCTC, the ETS1 binding intensity is 9330.

As for GGGGGAGTTTTCGGAAGCGCTAACCGCGTTGGGGCC, the ETS1 binding intensity came to 874.

ATACTGAGTCATTTCCTGTGGTGTTATTGTGTTGTA: the ETS1 binding intensity was determined as 2500.

CTCTCCACCTCCTTCCGACCAGGACCGCACCCCCCC: the ETS1 binding intensity came out at 939.

In the case of GCGAAAGGAACTTCCTTTGCATGCGGTCAGAGTGCT, the ETS1 binding intensity worked out at 2280.

Turning to GACTATGTGCTTCCGGTCTCCAATACCGCAGGAGGG, the ETS1 binding intensity was found to be 13600.

AATAAAGCTACAGACTTCCGCCCACAGGTCGCCGCT: the ETS1 binding intensity was determined as 1280.

In the case of ACCGCCGGAAGTTTCTGCCGCGGCTTTGCGGGGACG, the ETS1 binding intensity stood at 9610.

With GTTCTCCACATCCTGTTCCGTAGCTGTGGTGCACCG, the ETS1 binding intensity was determined as 1780.

In the case of ACCAGAAGCACTGCAGGATGTGGTATCAAGACGCCT, the ETS1 binding intensity was found to be 6680.

Regarding GTGGGAGCGGAAGCCTGAGCGGCCTGCGGCCTCCGG, the ETS1 binding intensity came out at 1070.

Turning to GTTAGAGGAAGAGGAAGCGGTCAAGAGATCGTCACA, the ETS1 binding intensity was determined as 1280.

Consider CTTCTTTCCAGAGGATGTGGCTTCAGCGGGAGAGCT, for which the ETS1 binding intensity turned out to be 1830.

With GTTCTTATCCTGTGGCTCGTTTGTGGTTACTGACAT, the ETS1 binding intensity was determined as 741.

In the case of GGGGCTGGGAAAGGATGTGGTAAGGGCCAGTCAGTC, the ETS1 binding intensity was 3240.

Take ATCAGAGCGGAAATCTCAGTCTTGTGTGGGGACCTG: the ETS1 binding intensity was found to be 1820.

As to CTGCTTCCGGCCCCGGGGTTCGCTACCCCACAATCC, the ETS1 binding intensity was 1240.

For ACCTCTCTCACTTCCTACCAGAGAACCACAGCCAAG, the ETS1 binding intensity was 404.

As to CAGGCCTTTCCTGCTATCGTTTGTGGTTTGAGCAGT, the ETS1 binding intensity came out at 1120.

Consider TTTCAAAACCCGGAAATGACCGCCAGGCTGGCATCA, for which the ETS1 binding intensity worked out at 6320.

For TCCAGCGGAAGGGGGCATCTTTGCGGCAGAGGCAGC, the ETS1 binding intensity is 431.

As to GCCTGAAGGACTTCCGGGAACCGCAAAGCACGGTGT, the ETS1 binding intensity was 3510.

ATCTTAAGTGTTTCCTGACACCACAAATCCCCAAAC: the ETS1 binding intensity is 507.

Turning to GCCGTGGGTACGACCGGAAGCCGCAGGTGGGTGAAG, the ETS1 binding intensity was 35000.

For the sequence AAAGAGGAAATCACATACCCGAAAACCACATGCACA, the ETS1 binding intensity came out at 1050.

CCGCCGCGCGCCGGATGCTAAGACCGCGATTTCCCC: the ETS1 binding intensity was 7590.

Regarding CACCAGGACGCAACAGGAAACCACAAAGGCCTGAGA, the ETS1 binding intensity is 6500.

In the case of GCGCCCGGAAGGAAGGCTGGGGTAGGTTGTGGTTTC, the ETS1 binding intensity was found to be 2740.

In the case of CACCTAAAGCCATTGGGATGTGGTTTCTCTTTTTCA, the ETS1 binding intensity turned out to be 894.

Consider TGGATGGCAAGCAACGGAAACCGCAAACAGGGCTGT, for which the ETS1 binding intensity was 6230.

Regarding ACCGGATGCCGGGGCACCGCCAGATGTGGCCACGAG, the ETS1 binding intensity worked out at 1730.

For the sequence GCCCAGGCAGGAAGCCAGGCGCCCACAGGTTGGCAG, the ETS1 binding intensity is 1090.

With TGCGCCGCTTCCGCTGCCCGAGGAAGAGCCGCAGTC, the ETS1 binding intensity turned out to be 1230.

For TGGGCAAGATATCCTGGAAGTGGTTAAAAAAAATTA, the ETS1 binding intensity was found to be 1050.

On to CCTCACAGGGACTTCCTTCCCCGCGGTTCAGGAATC, for which the ETS1 binding intensity is 577.

In the case of GCAACTGAACAGGAAACTAAAAAACCACAACACTTA, the ETS1 binding intensity stood at 15600.

For the sequence GAAAGCTGCACTATTTCCTGAGGTTAGAGGTTTAAA, the ETS1 binding intensity was determined as 502.

Turning to TTGGTCAGGATGTGGCTGAAGAAGCCACAAGAAAAA, the ETS1 binding intensity is 943.

Turning to GTGAACTTCCTCCCCCACTGCCTATTTTTACCGCAG, the ETS1 binding intensity was found to be 596.
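For RUNX1 binding intensity (PBM fluorescence), RUNX1 alone in this document: Full-length recombinant human RUNX1 bound to double-stranded 36-bp genomic probes on a high-density microarray, scored as Alexa488 fluorescence per spot via anti-RUNX1 antibody, median of four replicate spots.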
